Reference: PubChem BioAssay (NCATS)
Values joined by “and” are separate entries in the source; they are usually repeats but may differ in a detail not shown here. Equal entries are not always repeated. Records with an inconclusive call do not appear. Active and inactive are the calls of the source. Unless noted, the call rests on the fitted dose curve; in most records, active means well fitted curve in either direction with a large enough effect (not every such curve was filed as active); inconclusive means small, poorly fitted or top-dose-only effect, or another doubt; inactive means flat fitted curve, though single readings scatter.

How the values were obtained:
[1] = biological target: Cytochrome P450 1A2 (Homo sapiens) (UniProt P05177); test: p450-cyp1a2 (AID 410; calls by dose curve; further: potency means the concentration at half of the fitted maximal effect)
Method in brief: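 Inhibition was calculated relative to 57 uM furafylline (full inhibition). The reaction used human CYP1A2 at 20nM with Luciferin-ME at its Km, 100uM, driven by an NADPH-regenerating system for 60 min at room temperature.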

[2] = biological target: Glucocorticoid receptor (Homo sapiens) (UniProt P04150); test: GR-GFP Redistribution (AID 450;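 active means compounds whose dose series gives a full or clear partial fitted curve of increased nuclear translocation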; further: potency means the concentration at half of the fitted maximal effect); settings: U2OS GR-GFP nuclear translocation, laser cytometry, 2 h
[3] = biological target: Glucocorticoid receptor (Homo sapiens) (UniProt P04150); test: GR-EFC Redistribution (AID 451; calls by dose curve; further: potency means the concentration at half of the fitted maximal effect); settings: CHO-K1 GR-EFC translocation, beta-gal luminescence, 2 h
Method in brief: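 Translocation of GR-ED fusion to nuclear EA restores b-gal, read by luminescence after 1 h room-temperature detection. Engineered CHO-K1 biosensor cells, 1,000/well, exposed 2 h at 37 C to titrations up to 46 uM final.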

[4] = biological target: Mitogen-activated protein kinase 10 (Mus musculus) (UniProt Q61831); test: JNK3 AlphaScreen Assay (AID 530);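 further: kinase came from lysate of stimulated human HepG2 cells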; further: potency means the concentration at half of the fitted maximal effect;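 on activity change, negative = inhibition: signal reports phosphorylation of biotinylated GST-cJun 1-79 at Ser73 with 10 µM ATP; on the % scale 0 is the no-effect control and ±100 the full control effect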
Method in brief: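 Room-temperature AlphaScreen kinase assay; pre-activated HepG2 lysate as JNK3 source, biotin-GST-cJun(1-79) substrate, 10 uM ATP, compound 15 min preincubation.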

[5] = biological target: 3',5'-cyclic-AMP phosphodiesterase 4B (Homo sapiens) (UniProt Q07343); test: qHTS Assay for Inhibitors of PDE-IV (AID 607; active means well fitted activation curve with a large enough effect in the main read-out, with a control signal flat, not every such curve was filed as active; further: % of control where 0% means no effect)
Method in brief: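 Live HEK293 cells with a modified cyclic nucleotide-gated (CNG) channel report intracellular cAMP via membrane-potential dye fluorescence (ex 535/em 590 nm). Endogenous PDE-IV was targeted. Compounds were tested at up to 22.9 uM final; RO 20-1724 100 uM served as control.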

[6] = AP1 Signaling Pathway (AID 357);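 further: ME-180 reporter cells stimulated with EGF at its EC50 level; on the % scale 0 is the no-effect control and ±100 the full control effect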
Method in brief: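 Cells are seeded overnight, exposed to compound titrations and an EC50 level of EGF for 5 hours at 37 °C, then loaded with CCF4 dye for 2.5 hours. Beta-lactamase activity under the AP-1 element is read as a blue/green ratio.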

[7] = NFAT Signaling Pathway (AID 444); settings: Jurkat NFAT-bla M1, carbachol, beta-lactamase ratio, 5 h;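 further: carbachol stimulus at about its EC50 of 1 µM final; on the % scale 0 is the no-effect control and ±100 the full control effect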
Method in brief: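 Read-out: CCF4 FRET ratio (460 nm/530 nm) after 1 h RT dye loading, used for %activity and AC50 from titration series. Cells: Jurkat NFAT-β-lactamase/M1 line, treated with compound plus 1 uM carbachol for 5 h, 37 °C.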

[8] = Stat Signaling Pathway (AID 446);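 further: ME-180 cervical cancer cells given 40 pM IL-6 alongside compound; SIE-controlled beta-lactamase reporter measured as 460/530 nm FRET emission ratio; on the % scale 0 is the no-effect control and ±100 the full control effect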
Method in brief: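 IL-6/STAT signaling read in ME-180 cells via an SIE beta-lactamase reporter. Stimulus was 40 pM IL-6 (its AC50) for 5 hrs, so both activation and inhibition register.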

[9] = Cell Viability - BJ (AID 421; calls by dose curve;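 further: potency means the concentration at half of the fitted maximal effect; cells exposed to compound for 40 hours at 37 °C before readout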); settings: BJ fibroblast viability, qHTS
Method in brief: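 Quantitative HTS: ATP depletion in BJ cells after 40 hr compound exposure in complete culture medium, detected with CellTiter-Glo; AC50 from standard Hill fits.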

[10] = Cell Viability - Jurkat (AID 426;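 active means dose-dependent loss of cell ATP signal giving a full or clear fitted curve, ranked by lower potency value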;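 further: potency means the concentration at half of the fitted maximal effect; cells exposed to compound for 40 hours at 37 °C before ATP read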); settings: qHTS
Method in brief: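 Seed 5000 Jurkat E6-1 cells/well; add compound; incubate 40 hr at 37 °C; add CellTiter-Glo; wait 20 min at room temperature; read luminescence. Fit concentration-response with Hill equation for AC50.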

[11] = Cell Viability - Hek293 (AID 427;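 active means compounds whose dose-response curve shows a full or clear partial loss of cell viability, called from curve shape rather than a numeric limit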;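 further: potency means the concentration at half of the fitted maximal effect; cells exposed to compound for 40 hours at 37 °C before reading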); settings: qHTS
Method in brief: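 AC50 values derive from Hill-modelled concentration-response of ATP-based luminescence, normalized between DMSO-only and 100 uM tamoxifen controls. Cells were exposed in complete culture medium for 40 hr at 37 °C before detection.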

[12] = Cell Viability - HepG2 (AID 433; calls by dose curve;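 further: potency means the concentration at half of the fitted maximal effect; potency for ATP loss meaning cytotoxicity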); settings: qHTS
Method in brief: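 HepG2 hepatocellular carcinoma cells (1500/well) were treated with compounds for 40 h at 37 °C in complete medium; intracellular ATP was read by CellTiter-Glo luminescence. Data were normalized to DMSO and 100 uM tamoxifen, and AC50 came from Hill fits.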

[13] = Cell Viability - SK-N-SH (AID 435; calls by dose curve;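 further: potency means the concentration at half of the fitted maximal effect; compound exposure lasted 40 h at 37 °C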); settings: SK-N-SH neuroblastoma cell viability qHTS
Method in brief: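 SK-N-SH human neuroblastoma cells (1500/well) were exposed to compounds in complete medium for 40 h at 37 °C, and intracellular ATP was then measured by CellTiter-Glo luminescence. AC50 was taken from Hill fits, normalized to DMSO and 100 uM tamoxifen.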

[14] = Cell Viability - N2a (AID 540; active means well fitted curve in the direction sought with a large enough effect; an effect the other way counts as inactive or inconclusive;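 further: plate controls were DMSO alone for no effect and tamoxifen control for full effect; nearly all actives have a fitted effect of over 45% in size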); settings: N2a mouse neuroblastoma cell viability; activity change, negative = cytotoxicity: at 92.2 µM (top of the series)
Method in brief: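 First, 1500 N2a cells per well incubate 5 hr at 37 °C; next, compounds are added and incubated 40 hr at 37 °C; finally CellTiter-Glo is added and luminescence read after 20 min, with AC50 derived by Hill modeling.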

[15] = Cell Viability - NIH 3T3 (AID 541; active means well fitted curve in the direction sought with a large enough effect; an effect the other way counts as inactive or inconclusive;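 further: plate controls were DMSO alone for no effect and tamoxifen positive control for full effect; nearly all actives have a fitted effect of over 25% in size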)
Method in brief: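 AC50 values reflect concentration-dependent loss of intracellular ATP in NIH 3T3 cells after 40 hr treatment in complete culture medium, quantified by luciferase-based luminescence.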

[16] = Cell Viability - HUV-EC-C (AID 542; active means well fitted curve in the direction sought with a large enough effect; an effect the other way counts as inactive or inconclusive; further: on the % scale 0 is the no-effect control and ±100 the full control effect; nearly all actives have a fitted effect of over 35% in size)
Method in brief: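 Decrease in cellular ATP, quantified by luciferase luminescence, reflects toxicity in normal human vascular endothelial HUV-EC-C cells given compound for 40 hr in complete culture medium. Values are AC50s from concentration-response curves.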

[17] = Cell Viability - H-4-II-E (AID 543; active means well fitted curve in the direction sought with a large enough effect; an effect the other way counts as inactive or inconclusive; further: on the % scale 0 is the no-effect control and ±100 the full control effect; nearly all actives have a fitted effect of over 35% in size)
Method in brief: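 Here, cytotoxicity is measured in the rat hepatoma line H-4-II-E as loss of intracellular ATP after 40 hr compound treatment, detected by luciferase luminescence.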

[18] = Cell Viability - SH-SY5Y (AID 544; active means well fitted curve in the direction sought with a large enough effect; an effect the other way counts as inactive or inconclusive;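 further: 0% = DMSO alone and -100% = 100 µM tamoxifen; nearly all actives have a fitted effect of over 55% in size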)
Method in brief: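 Cytotoxicity is scored as a concentration-dependent fall in intracellular ATP in human SH-SY5Y cells treated 40 hr in complete culture medium. Potency is expressed as AC50 from a Hill equation fit.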

[19] = Cell Viability - Renal Proximal Tubule (AID 545; active means well fitted curve in the direction sought with a large enough effect; an effect the other way counts as inactive or inconclusive;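 further: 0% = DMSO only and -100% = 100 µM tamoxifen; nearly all actives have a fitted effect of over 40% in size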)
Method in brief: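 Primary rat renal proximal tubule cells (1000/well) were treated with compounds for 40 hr at 37 °C in complete medium. Intracellular ATP was measured by CellTiter-Glo luminescence, and AC50 values came from Hill-equation fits of concentration-response data.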

[20] = Cell Viability - Mesenchymal (AID 546; active means well fitted curve in the direction sought with a large enough effect; an effect the other way counts as inactive or inconclusive;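 further: cells exposed to compound for 40 hours before reading; 0% = DMSO only and -100% = 100 µM tamoxifen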)
Method in brief: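 AC50 values reflect the drop in intracellular ATP in a human kidney mesenchymal line derived from normal glomeruli. Treatment lasts 40 hr at 37 °C in complete medium, and the signal comes from CellTiter-Glo luminescence.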

Sequence of Glucocorticoid receptor (Homo sapiens) (P04150 whole entry, looked up, the tested form may be a part): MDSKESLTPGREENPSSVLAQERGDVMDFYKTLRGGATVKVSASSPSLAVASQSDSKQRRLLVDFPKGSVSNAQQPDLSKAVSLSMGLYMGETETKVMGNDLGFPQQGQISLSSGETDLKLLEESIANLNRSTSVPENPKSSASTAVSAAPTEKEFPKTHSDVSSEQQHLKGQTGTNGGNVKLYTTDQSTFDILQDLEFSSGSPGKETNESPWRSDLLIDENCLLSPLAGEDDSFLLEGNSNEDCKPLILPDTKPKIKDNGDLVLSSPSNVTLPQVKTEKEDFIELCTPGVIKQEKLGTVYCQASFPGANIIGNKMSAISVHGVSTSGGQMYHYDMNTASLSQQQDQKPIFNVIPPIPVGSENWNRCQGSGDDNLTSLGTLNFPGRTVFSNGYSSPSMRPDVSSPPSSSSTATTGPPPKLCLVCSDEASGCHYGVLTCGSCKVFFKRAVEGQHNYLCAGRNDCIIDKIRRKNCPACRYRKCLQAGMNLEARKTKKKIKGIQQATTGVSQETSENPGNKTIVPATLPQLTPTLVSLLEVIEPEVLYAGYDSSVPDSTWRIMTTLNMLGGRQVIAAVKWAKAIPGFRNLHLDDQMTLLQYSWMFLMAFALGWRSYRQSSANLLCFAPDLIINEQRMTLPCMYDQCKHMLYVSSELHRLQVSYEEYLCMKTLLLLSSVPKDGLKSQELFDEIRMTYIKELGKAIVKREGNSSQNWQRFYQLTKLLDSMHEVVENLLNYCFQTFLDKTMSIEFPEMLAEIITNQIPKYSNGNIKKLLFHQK
Sequence of 3',5'-cyclic-AMP phosphodiesterase 4B (Homo sapiens) (Q07343 whole entry, looked up): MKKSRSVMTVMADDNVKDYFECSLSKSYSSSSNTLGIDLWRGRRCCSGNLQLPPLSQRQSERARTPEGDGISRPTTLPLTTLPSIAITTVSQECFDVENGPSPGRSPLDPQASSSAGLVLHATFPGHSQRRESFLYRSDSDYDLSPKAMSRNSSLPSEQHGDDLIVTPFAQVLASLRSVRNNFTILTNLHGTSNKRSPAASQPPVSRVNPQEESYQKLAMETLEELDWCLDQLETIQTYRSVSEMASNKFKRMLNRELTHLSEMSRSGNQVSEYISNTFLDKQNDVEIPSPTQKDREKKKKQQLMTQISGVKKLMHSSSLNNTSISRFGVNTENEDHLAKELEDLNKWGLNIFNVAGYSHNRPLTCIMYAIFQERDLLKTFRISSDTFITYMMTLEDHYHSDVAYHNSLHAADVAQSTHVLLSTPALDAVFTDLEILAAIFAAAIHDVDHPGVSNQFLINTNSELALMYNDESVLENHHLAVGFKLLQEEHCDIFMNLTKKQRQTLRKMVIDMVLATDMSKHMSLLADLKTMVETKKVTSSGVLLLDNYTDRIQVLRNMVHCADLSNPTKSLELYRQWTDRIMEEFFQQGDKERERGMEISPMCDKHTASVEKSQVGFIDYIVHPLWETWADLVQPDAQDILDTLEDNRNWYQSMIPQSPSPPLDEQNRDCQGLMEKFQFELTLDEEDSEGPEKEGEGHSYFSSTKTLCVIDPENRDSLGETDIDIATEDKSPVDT
Sequence of Cytochrome P450 1A2 (Homo sapiens) (P05177 whole entry, looked up): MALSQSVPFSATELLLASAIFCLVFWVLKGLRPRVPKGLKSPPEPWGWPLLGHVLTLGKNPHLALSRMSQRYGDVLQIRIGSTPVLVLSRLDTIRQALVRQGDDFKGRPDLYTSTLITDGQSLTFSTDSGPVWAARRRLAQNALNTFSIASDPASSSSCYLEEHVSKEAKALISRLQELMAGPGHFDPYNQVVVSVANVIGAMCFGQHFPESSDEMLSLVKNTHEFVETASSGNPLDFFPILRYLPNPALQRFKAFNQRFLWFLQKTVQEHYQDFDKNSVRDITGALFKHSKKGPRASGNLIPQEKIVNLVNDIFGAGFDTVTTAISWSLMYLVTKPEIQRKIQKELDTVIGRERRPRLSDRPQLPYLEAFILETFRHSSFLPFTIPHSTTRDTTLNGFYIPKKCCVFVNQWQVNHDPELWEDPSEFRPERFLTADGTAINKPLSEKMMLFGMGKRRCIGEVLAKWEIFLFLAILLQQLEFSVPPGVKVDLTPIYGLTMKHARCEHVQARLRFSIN

O=C(O)c1cccnc1Nc1cccc(C(F)(F)F)c1
active: Potency [1] 10 µM and 5.01 µM

CCN(CC)C(=S)SSC(=S)N(CC)CC
inactive: Potency [2] > 46 µM and > 20.6 µM | Potency [3] > 46 µM and > 20.6 µM | Potency [4] | outcome [5]

O=C1c2ccccc2-c2n[nH]c3cccc1c23
active: Potency [4] 1 µM
inactive: outcome [6] | activity change, negative = inhibition ([7]; at 38 µM (top of the series)) 6.14% | outcome [5]

O=C1NC(=O)C(c2ccccc2[N+](=O)[O-])=C1Nc1ccc(O)c(Cl)c1
inactive: activity change, negative = inhibition ([7]; at 38 µM (top of the series)) -15.2% | outcome [8] | Potency [2] > 46 µM | Potency [3] > 46 µM | outcome [5]

CNC[C@H](O)c1ccc(O)c(O)c1
inactive: outcome [6] | activity change, negative = inhibition ([7]; at 38 µM (top of the series)) 1.71% and -6.16% | outcome [8] | Potency [4] | outcome [5]

O=C(CCc1ccc(O)cc1)c1c(O)cc(O)cc1O
inactive: outcome [6] | activity change, negative = inhibition ([7]; at 38 µM (top of the series)) 9.49% | Potency [2] > 46 µM | Potency [3] > 46 µM | Potency [4] | outcome [5]

Oc1ccc(-c2nc(-c3ccc(F)cc3)c(-c3ccncc3)[nH]2)cc1
inactive: outcome [6] | outcome [8] | Potency [2] > 46 µM | Potency [3] > 46 µM | outcome [5]

CCCCc1ccc2nc(NC(=O)OC)[nH]c2c1
inactive: outcome [6] | outcome [8] | Potency [4] | outcome [5]

CCN(CC)CCOc1ccc(Cc2ccccc2)cc1
inactive: Potency [2] > 46 µM | Potency [3] > 46 µM | Potency [4]

Oc1ccc(OCc2ccccc2)cc1
inactive: activity change, negative = inhibition ([7]; at 17.2 µM (top of the series)) -7.24% | outcome [8] | Potency [2] > 20.6 µM | Potency [3] > 20.6 µM | Potency [4] | outcome [5]

COc1cc2nc(N3CCN(C(=O)C4CCCO4)CC3)nc(N)c2cc1OC (stereo not drawn)
inactive: outcome [6] | outcome [8] | Potency [2] > 20.6 µM

CS(=O)(=O)OCCCCOS(C)(=O)=O
inactive: Potency [9] > 92 µM | Potency [10] > 92 µM | Potency [11] > 92 µM | Potency [12] > 92 µM | Potency [13] > 92 µM | Potency [4] | Potency [14] | Potency [15] | Potency [16] | Potency [17] | Potency [18] | Potency [19] | Potency [20]

COC(=O)C1=C(C)NC(C)=C(C(=O)OC(C)C)C1c1cccc2nonc12 (stereo not drawn)
inactive: Potency [2] > 46 µM | Potency [3] > 46 µM | Potency [4]

Cc1cc(C2CCCCC2)n(O)c(=O)c1
inactive: outcome [6] | outcome [8] | Potency [2] > 20.6 µM | Potency [3] > 20.6 µM | Potency [4] | outcome [5]

CC(=O)N1CCN(c2ccc(OC[C@H]3CO[C@](Cn4ccnc4)(c4ccc(Cl)cc4Cl)O3)cc2)CC1
inactive: Potency [2] > 46 µM | Potency [3] > 46 µM

COc1cc(OC)c(C(=O)CCCN2CCCC2)c(OC)c1
inactive: outcome [6] | outcome [8] | Potency [2] > 20.6 µM | Potency [3] > 20.6 µM | Potency [4] | outcome [5]

CCCOc1ccc2nc(NC(=O)OC)[nH]c2c1
inactive: outcome [6] | outcome [8] | Potency [2] > 20.6 µM

O=C(NCCO[N+](=O)[O-])c1cccnc1
inactive: Potency [2] > 46 µM | Potency [3] > 46 µM | Potency [4] | outcome [5]
